Laboratory results: ChEMBL document CHEMBL3988442, “University of Dundee, Small-Polar-MMV Screening Library” (2021)
About 960 (1.5%) of roughly 66,000 compounds showed an effect of 50% or more. Shown is part of a subset that was picked to be rich in strong results.

Test system: Trypanosoma brucei
Test: Trypanosoma brucei 72 hour study
Format: functional, organism-based
Set-up: scale not given: in the data most compounds retested in dose-response had high values

## COCCN1CCCn2c(nc(CNS(C)(=O)=O)cc2=O)C1.O=C(O)C(F)(F)F
30.3 µM, […]
  Percent Effect: 5.593%

## CC(=O)N1N=C(c2ccccc2)OC1C(=O)NCCc1ccc(O)cc1 (stereo not drawn)
30.3 µM, […]
  Percent Effect: -23.74%
10 mM, 10 mM as filed; unlikely as a test dose
  Percent Effect: -98.13%

## CC(=O)N1N=C(c2ccccc2)OC1C(=O)NCCc1ccc(C)cc1 (stereo not drawn)
30.3 µM, […]
  Percent Effect: 99.94%
10 mM, 10 mM as filed; unlikely as a test dose
  Percent Effect: -45.21%

## CC(=O)N1N=C(c2ccccc2)OC1C(=O)NCCc1ccc(Cl)cc1 (stereo not drawn)
30.3 µM, […]
  Percent Effect: -41.87%
10 mM, 10 mM as filed; unlikely as a test dose
  Percent Effect: -29.49%

## O=C(Cc1cccc(F)c1)N1CCn2cc(Cn3cccn3)nc2C1.O=C(O)C(F)(F)F
30.3 µM, […]
  Percent Effect: -215.4%

## CC(C)c1n[nH]c(C2CN(C(=O)c3ccnc(C4CC4)n3)CCO2)n1 (stereo not drawn)
10 µM
  Percent Effect: -44.45%

## Cc1nc2c(cc1C(=O)O)CCN(Cc1ccsc1)CC2.O=C(O)C(F)(F)F.O=C(O)C(F)(F)F
30.3 µM, […]
  Percent Effect: -6.304%

## Cc1ncc(CN2CCOC(c3ccc(-c4ccccc4F)cn3)C2)s1 (stereo not drawn)
30.3 µM, […]
  Percent Effect: 93.67%

## Cc1ncc(CN2CCOC(c3ccc(-c4cc[nH]n4)cn3)C2)s1 (stereo not drawn)
30.3 µM, […]
  Percent Effect: -10.46%

## Cc1ncc(CN2CCOC(c3ccc(-c4cnn(C)c4)cn3)C2)s1 (stereo not drawn)
30.3 µM, […]
  Percent Effect: -5.677%

## O=C(NC[C@]12COC[C@H]1CN(Cc1nccs1)C2)c1ccsc1.O=C(O)C(F)(F)F
30 µM, 30.03 µM
  Percent Effect: -41.51%

## CN(C)CCN1CCN(Cc2cccc(C#N)c2)Cc2cccnc21.O=C(O)C(F)(F)F.O=C(O)C(F)(F)F.O=C(O)C(F)(F)F
30.3 µM, […]
  Percent Effect: -65.33%

## CN1C(=O)[C@H]2CC[C@@H]1CN(S(=O)(=O)c1ccc(Cl)cc1Cl)C2
30 µM, 30.03 µM
  Percent Effect: 13.71%

## CC(C)c1nc(CN2CCCC2c2cnn(C)c2)cs1 (stereo not drawn)
10 µM
  Percent Effect: -7.544%

## Cn1cc(C2CCCN2Cc2csc(-c3ccccc3)n2)cn1 (stereo not drawn)
10 µM
  Percent Effect: -15.89%

## Cn1cc(C2CCCN2Cc2csc(C(C)(C)C)n2)cn1 (stereo not drawn)
30 µM, 30.03 µM
  Percent Effect: 87.76%

## COCCn1c(=O)n(C)c(=O)c2ccc(C3CCN(C(C)=O)CC3)nc21
30.3 µM, […]
  Percent Effect: 24.28%

## Cl.OC[C@H]1CC[C@]2(CC1)CN(Cc1ccsc1)Cc1ccccc1O2
30.3 µM, […]
  Percent Effect: 39.16%

## CC(C)c1nccc(CN2CCC(O)(CN3CCCCC3)C2)n1 (stereo not drawn)
30 µM, 30.03 µM
  Percent Effect: 67.93%

## CC(C)c1nccc(CN2CCCC(O)(CN(C)C)C2)n1 (stereo not drawn)
30 µM, 30.03 µM
  Percent Effect: -2.317%

## CC(C)c1nccc(CN2CCCC(O)(CN3CCCC3)C2)n1 (stereo not drawn)
30 µM, 30.03 µM
  Percent Effect: 17.13%

## CCCSc1ncc(CN(C)CCN2CCCCC2)cn1.O=C(O)CC(O)(CC(=O)O)C(=O)O
30.3 µM, […]
  Percent Effect: 2.471%

## Cc1cccc(Nc2cc(C3CCCN(CC(N)=O)C3)ccn2)n1.O=CO.O=CO (stereo not drawn)
30.3 µM, […]
  Percent Effect: -0.9423%

## CCOc1ccccc1N1CCN(CC2(O)CCCNC2)CC1 (stereo not drawn)
30 µM, 30.03 µM
  Percent Effect: -24.1%

## Cc1ccc(C)c(N2CCN(CC3(O)CCNC3)CC2)c1 (stereo not drawn)
30 µM, 30.03 µM
  Percent Effect: 106.8%

## Cc1ccccc1N1CCCN(CC2(O)CCCNC2)CC1 (stereo not drawn)
30 µM, 30.03 µM
  Percent Effect: 24.63%

## Cn1cccc1C(=O)N1CCC2(CC1)CN(c1ccsc1)C(=O)CO2
30.3 µM, […]
  Percent Effect: -133.6%

## COc1ccc(CN2CCO[C@H]3[C@H](OCCN4CCCC4)CC[C@@H]32)cc1.O=C(O)C(F)(F)F.O=C(O)C(F)(F)F
30.3 µM, […]
  Percent Effect: -2.76%

## Cc1nn(C)cc1CN1CCc2c(nc(-c3ccccn3)[nH]c2=O)C1
30.3 µM, […]
  Percent Effect: 3.808%

## O=c1[nH]c(-c2ccccn2)nc2c1CCN(Cc1cccc(O)c1)C2
30.3 µM, […]
  Percent Effect: -1.061%

## COc1ccccc1CN1CCc2c(nc(-c3ccccn3)[nH]c2=O)C1
30.3 µM, […]
  Percent Effect: 100.6%

## O=c1[nH]c(-c2ccccn2)nc2c1CCN(S(=O)(=O)N1CCCC1)C2
30.3 µM, […]
  Percent Effect: 16.13%

## Cn1cc(CN2CCc3c(nc(-c4ccccn4)[nH]c3=O)C2)cn1
30 µM, 30.03 µM
  Percent Effect: 19.69%

## Cc1ncc(CN2CCc3c(nc(-c4ccccn4)[nH]c3=O)C2)n1C
30.3 µM, […]
  Percent Effect: 9.769%

## CCn1ncc(CN2CCc3c(nc(-c4cccnc4)[nH]c3=O)C2)c1C
30 µM, 30.03 µM
  Percent Effect: 24.52%

## COc1ccc(CN2CCc3c(nc(-c4ccccn4)[nH]c3=O)C2)cc1
30.3 µM, […]
  Percent Effect: 100.8%

## Cn1cccc1CN1CCc2c(nc(-c3ccccn3)[nH]c2=O)C1
30.3 µM, […]
  Percent Effect: 100.6%

## CCN(CC)CC1CN(CCc2ccccc2)Cc2nccn2C1.O=C(O)C(F)(F)F.O=C(O)C(F)(F)F (stereo not drawn)
30 µM, 30.03 µM
  Percent Effect: -28.98%

## CC(C)c1nn(C)c(N(C)C)c1CNCCC(=O)NC1CCCCC1
30.3 µM, […]
  Percent Effect: -9.322%

## Cc1cccc(CN2C(=O)CCC23CCN(Cc2cccn2C)CC3)n1.O=C(O)C(F)(F)F.O=C(O)C(F)(F)F
30.3 µM, […]
  Percent Effect: -13.68%

## Cl.O=C(CCC1CCCC1)NCCn1nc(C2CCNC2)c2cccnc21 (stereo not drawn)
30 µM, 30.03 µM
  Percent Effect: 11.21%

## CN(C)c1ncc(-c2ccc(C(N)=O)cc2)c(C2CCNC2)n1.Cl (stereo not drawn)
30.3 µM, […]
  Percent Effect: 3.717%

## C[C@@H]1CN(C2CCCCC2)CC[C@@]1(O)C1CCOCC1
30 µM, 30.03 µM
  Percent Effect: -20.03%

## CC(Nc1nc(-c2ccncc2)nc2c1CCNC2)c1ccccc1 (stereo not drawn)
30 µM, 30.03 µM
  Percent Effect: -57.19%

## CCOCCNc1nc(-c2ccncc2)nc2c1CCNCC2
30.3 µM, […]
  Percent Effect: -307.1%
